Screening results (PubChem)
Sm TGR inh = blocks Schistosoma mansoni thioredoxin glutathione reductase. 360,000 tested, 3% active. Q962Y6. Potency, µM (series often up to 114 µM), inactives show at the highest dose activity change, negative = inhibition, usual class: inhibitors. purified TGR, DTNB reduction, TNB absorbance 405 nm; also: potency is read from the fitted curve at half-maximal effect; nearly all actives have a fitted effect of over 60% in size
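Kinetic colorimetric format: TGR-catalysed, NADPH-driven DTNB reduction monitored via TNB absorbance. Enzyme dispensed at 20 nM; compound exposure 15 min at room temperature before reaction start.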
Pf growth 96h = P. falciparum growth inhibition at 96 hour, primary screen for plastid delayed-death inhibitors. P. falciparum luciferase reporter growth, 96 h. Potency, µM (doses to about 28.7 µM), inactives show at the top dose activity change, negative = inhibition, actives largely listed as inhibitors. 320,000 tested, 6.9% active. AID 504834; also: potency is read from the fitted curve at half-maximal effect
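Readout is luminescence from an integrated firefly luciferase in P. falciparum. Red cells, 2% hematocrit and 0.05% parasitemia final, were cultured with compound through two parasite generations (96 hours) at 37 C, 5% CO2.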
HCMV antiviral = inhibitors of human cytomegalovirus. HFF cells, HCMV-luciferase reporter, 72 h; active compounds read low. activity change, negative = inhibition, % at 57.5 µM. 410,000 tested, 4.5% active; in the data active = activity change below about -60%; inconclusive = no clear call, values can overlap the other calls; inactive = above about -39%
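Two compound doses tested in HFFs infected with HCMV-luciferase, MOI 1 PFU/cell, 72 h at 37C. Lysate luminescence read with OneGlo; data normalized against buffer-only and 10uM Salinomycin inhibitor controls.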
FBPA Giardia inh = inhibitors of Giardia lamblia fructose-1,6-bisphosphate aldolase; A8B2U2; purified Giardia FBPA; Potency, µM (series often up to 59.6 µM), inactives show at the top dose activity, negative = inhibition, actives largely listed as inhibitors; 290,000 tested, 0.71% active; also: potency is read from the fitted curve at half-maximal effect; nearly all actives have a fitted effect of over 55% in size
Target sequence (A8B2U2 whole entry, looked up): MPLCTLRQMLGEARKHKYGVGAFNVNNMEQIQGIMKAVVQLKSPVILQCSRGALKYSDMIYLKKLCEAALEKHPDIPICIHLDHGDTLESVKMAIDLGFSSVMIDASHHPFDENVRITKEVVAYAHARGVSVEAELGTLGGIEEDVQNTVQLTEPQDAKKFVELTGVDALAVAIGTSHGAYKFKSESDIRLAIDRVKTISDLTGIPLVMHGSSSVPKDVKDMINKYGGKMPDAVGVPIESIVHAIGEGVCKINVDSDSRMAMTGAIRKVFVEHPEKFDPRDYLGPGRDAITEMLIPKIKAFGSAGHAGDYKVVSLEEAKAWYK
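Giardia FBPA (40 nM reagent) was preincubated 10 min at RT with compound (up to 57.5 uM final), then substrate plus GAPDH/TPI/NAD/arsenate coupling system with diaphorase/resazurin was added; resorufin fluorescence (525/598 nm) was read after 20 min.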
Pf growth 48h = inhibits P. falciparum growth in the first generation, 48 h | P. falciparum luciferase growth in erythrocytes, 48 h | Potency, µM (top dose mostly 28.7 µM), inactives show at the top dose activity change, negative = inhibition, hits mostly inhibitors | 310,000 tested, 5.9% active | AID 504832; also: potency is read from the fitted curve at half-maximal effect
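Compounds are pin-transferred into medium, infected erythrocytes (2% hematocrit, 0.1% parasitemia final) are added, and plates sit one parasite generation at 37 C in 5% CO2. Detection reagent is then added and luminescence measured.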
Active calls of the source: *; ? = inconclusive; · = no result shown. In the library only some 14% were active in any assay of this set; here they are far more common. Unless noted, calls follow the shape of the dose curve; as a rule, active = well fitted curve in the direction sought with a large enough effect; inconclusive = small, poorly fitted or top-dose-only effect, or another doubt; inactive = no such curve, though single readings can be large; an effect the other way counts as inactive or inconclusive. % is scaled to controls: 0 for no effect and ±100 for the full control effect.

SMILES	Sm TGR inh	Pf growth 96h	HCMV antiviral	FBPA Giardia inh	Pf growth 48h
O=C(CN1CCN(Cc2ccccc2)CC1)Nc1cccc(S(=O)(=O)N2CCCCCC2)c1	9.8%	-25.5%	-14.3	-0.8%	?
O=C(CSc1nc(=O)n(Cc2ccco2)c2c1CCC2)NCc1ccc(F)cc1	0.5%	·	-15.0	·	·
O=C(CCc1nnc(COc2ccccc2)o1)NCCc1cccs1	-14.0%	10.4µM*	-12.3	5.3%	-6.7%
O=C(CSc1nc2ccccc2[nH]1)Nc1cc(C(F)(F)F)ccc1N1CCOCC1	?	5.22µM*	-30.6	0.2%	?
NNc1nncc2ccccc12	·	?	·	5µM*	?
COc1cc(C(=O)Nc2sc3c(c2C(=O)NCc2ccco2)CCCC3)cc(OC)c1OC	-1.7%	1.65µM*	7.8	4.1%	·
Cc1cc(C)nc(SCC(=O)N/N=C/c2cc(C)n(-c3ccccc3C)c2C)n1	-19.4%	?	3.4	-7.7%	5.22µM*
CCCCCC(=O)Nc1ccc(S(=O)(=O)Nc2nccnc2OC)cc1	3.9%	2.33µM*	42.3	13.7%	-8.5%
COc1ccc(-c2ccc(N(C)C)cc2)cc1C1C2C=CCC(C)C2C(=O)N1Cc1ccccc1 (centres undefined)	·	·	·	2.0%	·
CC1=NN(Cc2ccccc2)C(=O)C1C(c1ccccc1)C(C#N)C#N (centres undefined)	-6.9%	-11.0%	-1.6	-19.2%	?
Cc1nonc1NC(=O)N1CCCC1	-25.0%	48.3%	-21.1	1.5%	18.7%
COc1cccc(S(=O)(=O)N(C)C[C@@H]2Oc3cc(C#CCN(C)C)ccc3S(=O)(=O)N([C@H](C)CO)C[C@@H]2C)c1	·	·	-21.9	·	·
CC1OC(OC2C(CO)OC(OC3C(CO)OC(O)C(O)C3O)C(O)C2O)C(O)C(O)C1NC1C=C(CO)C(O)C(O)C1O (centres undefined)	·	·	·	5.9%	·
CC(NC(=O)c1ccc(OC2CCN(Cc3ccccn3)CC2)cc1)c1nccs1 (centres undefined)	-2.0%	13.1µM*	65.6	·	-11.9%
O=C(CCC(=O)Nc1ccc(F)cc1)N/N=C/c1ccccc1	9.9%	1.47µM*	36.9	5.7%	4.2%
COc1ccc(OC)c(NC(=O)CCCCCn2nnc3ccccc3c2=O)c1	7.3%	-10.9%	-29.3	5.5%	-8.7%
CCOc1ccccc1N1CCN(C(=O)C2=CC=CN3CCS(=O)(=O)N=C23)CC1	-29.7%	-22.0%	-30.3	·	-9.3%
O=C(C[C@H]1C[C@@H]2c3cc(NC(=O)c4cccnc4)ccc3O[C@@H]2[C@H](CO)O1)NCc1ccncc1	·	·	15.5	·	·
CC(=O)N1c2ccc(S(=O)(=O)N3CCC(C(=O)NCc4ccc(N(C)C)cc4)CC3)cc2CC1C (centres undefined)	-16.1%	-16.8%	-32.6	6.5%	-18.9%
Cc1sc2nc(C3CC3)nc(SCC(=O)NCc3ccco3)c2c1C	?	18.1%	7.0	12.2%	-18.5%
Cc1cc(S(=O)(=O)Nc2ccc(C(=O)NCC(c3ccco3)N(C)C)cc2)ccc1F (centres undefined)	-18.8%	-6.6%	-1.3	·	?
CCc1cc(C(=O)c2ccc(OC)cc2)c(NC(=O)CN2CCCCC2)s1	-5.4%	3.7µM*	82.6	1.2%	3.7µM*
COc1ccc(C(C(=O)NC2CCCC2)N(C(=O)c2ccoc2C)c2ccc(C)cc2)cc1 (centres undefined)	0.7%	?	?	1.8%	10.4µM*
COC(=O)C1=C(c2ccc3ccccc3c2)C[C@@H]2CC[C@H]1N2C(=O)N1CCCCC1	32.8%	?	-39.3	·	?
Cc1cc(-n2c(SCC(=O)NCc3ccccc3)nc3ccsc3c2=O)ccc1Cl	2.9%	·	?	·	·
C[C@@H]1CCCCO[C@@H](CN(C)Cc2ccc(Cl)c(Cl)c2)[C@@H](C)CN([C@H](C)CO)C(=O)c2cc(NC(=O)CCC(F)(F)F)ccc2O1	·	·	-60.5*	·	·
